Assay results published in PubChem BioAssay (EPA / NIEHS).
Several values for one entry are separate records, joined by “and”; a condition that tells them apart may be missing. Equal values may be shown once. Activity calls are given as the source filed them. How the source made its calls: active means hit-call score of the fitted dose curve at least 0.9, where 1 is the maximum; inactive means score below 0.9.

Columns and labels:
[1] = read-out: Tissue plasminogen activator (tPA), PLAT (gene 5327); test: BSK_BE3C_tPA: BioMAP Diversity Plus: BE3C Assay for Tissue plasminogen activator (tPA) Biomarker Activity (AID 2283041); details: primary human bronchial epithelial cells; actives raise or lower the signal;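 further: tPA level quantified by ELISA one day after compound addition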
In short: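 Human primary bronchial epithelial cells were dosed with chemical and tPA biomarker levels measured by ELISA 24 hours later. Activity was fitted bidirectionally against DMSO as negative control and baseline.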

[2] = read-out: Interleukin-8 (IL8), CXCL8 (gene 3576); test: BSK_CASM3C_IL8: BioMAP Diversity Plus: CASM3C Assay for Interleukin-8 (IL8) Biomarker Activity (AID 2283042); details: primary human coronary artery smooth muscle cells; actives raise or lower the signal;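 further: IL-8 protein level quantified by ELISA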
[3] = read-out: Human Leukocyte Antigen - DR isotype (HLADR), HLA-DRA (gene 3122); test: BSK_CASM3C_HLADR: BioMAP Diversity Plus: CASM3C Assay for Human Leukocyte Antigen - DR isotype (HLADR) Biomarker Activity (AID 2283043); details: primary human coronary artery smooth muscle cells; actives raise or lower the signal;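 further: cell-surface HLA-DR protein level quantified by ELISA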
[4] = read-out: Macrophage colony-stimulating factor (MCSF), CSF1 (gene 1435); test: BSK_CASM3C_MCSF: BioMAP Diversity Plus: CASM3C Assay for Macrophage colony-stimulating factor (MCSF) Biomarker Activity (AID 2283044); details: primary human coronary artery smooth muscle cells; actives raise or lower the signal;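 further: M-CSF protein amount quantified by ELISA after 24 h exposure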
[5] = read-out: Low-density lipoprotein receptor (LDLR), LDLR (gene 3949); test: BSK_CASM3C_LDLR: BioMAP Diversity Plus: CASM3C Assay for Low-density lipoprotein receptor (LDLR) Biomarker Activity (AID 2283045); details: primary human coronary artery smooth muscle cells; actives raise or lower the signal;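 further: LDLR protein level on the cell surface quantified by ELISA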
[6] = read-out: Monocyte Chemoattractant Protein-1 (MCP1), CCL2 (gene 6347); test: BSK_CASM3C_MCP1: BioMAP Diversity Plus: CASM3C Assay for Monocyte Chemoattractant Protein-1 (MCP1) Biomarker Activity (AID 2283046); details: primary human coronary artery smooth muscle cells; actives raise or lower the signal;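 further: MCP-1 level quantified by ELISA 24 h after dosing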
[7] = BSK_CASM3C_Proliferation: Cell Proliferation Assessment in the BioMAP Diversity Plus: CASM3C Assay (AID 2283047); details: primary human coronary artery smooth muscle cells;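 further: sulforhodamine B total protein stain as relative cell number at 560 nm; sub-confluent cells exposed 48 h before staining; fitted both ways against DMSO so gain or loss of cell number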
[8] = read-out: Monokine induced gamma interferon (MIG), CXCL9 (gene 4283); test: BSK_CASM3C_MIG: BioMAP Diversity Plus: CASM3C Assay for Monokine induced gamma interferon (MIG) Biomarker Activity (AID 2283048); details: primary human coronary artery smooth muscle cells; actives raise or lower the signal;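 further: MIG protein level measured by ELISA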
[9] = read-out: serum amyloid A (SAA), SAA1 (gene 6288); test: BSK_CASM3C_SAA: BioMAP Diversity Plus: CASM3C Assay for serum amyloid A (SAA) Biomarker Activity (AID 2283049); details: primary human coronary artery smooth muscle cells; actives raise or lower the signal;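 further: SAA protein level quantified by ELISA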
[10] = BSK_CASM3C_SRB: Viability Assessment in the BioMAP Diversity Plus: CASM3C Assay (AID 2283050); details: primary human coronary artery smooth muscle cells;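 further: total protein by SRB staining as cytotoxicity measure in parallel cultures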
[11] = read-out: Thrombomodulin, THBD (gene 7056); test: BSK_CASM3C_Thrombomodulin: BioMAP Diversity Plus: CASM3C Assay for Thrombomodulin Biomarker Activity (AID 2283051); details: primary human coronary artery smooth muscle cells; actives raise or lower the signal;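 further: thrombomodulin protein level measured by ELISA 24 h after dosing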
[12] = read-out: Tissue Factor, F3 (gene 2152); test: BSK_CASM3C_TissueFactor: BioMAP Diversity Plus: CASM3C Assay for Tissue Factor Biomarker Activity (AID 2283052); details: primary human coronary artery smooth muscle cells; actives raise or lower the signal;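 further: cell surface tissue factor protein level read by ELISA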
[13] = read-out: Interferon-gamma inducible Protein 10 (IP10), CXCL10 (gene 3627); test: BSK_hDFCGF_IP10: BioMAP Diversity Plus: hDFCGF Assay for Interferon-gamma inducible Protein 10 (IP10) Biomarker Activity (AID 2283053); details: primary human foreskin fibroblasts; actives raise or lower the signal
In short: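 Human foreskin fibroblast primary cells (hDFCGF system) were dosed with chemical and assayed at 24 h; IP-10 measured by ELISA. Activity fitted bidirectionally relative to DMSO negative control as baseline.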

[14] = read-out: Urokinase-type plasminogen activator receptor (uPAR), PLAUR (gene 5329); test: BSK_CASM3C_uPAR: BioMAP Diversity Plus: CASM3C Assay for Urokinase-type plasminogen activator receptor (uPAR) Biomarker Activity (AID 2283054); details: primary human coronary artery smooth muscle cells; actives raise or lower the signal;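 further: cell-surface uPAR protein level quantified by ELISA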
[15] = read-out: Vascular cell adhesion molecule 1 (VCAM1), VCAM1 (gene 7412); test: BSK_CASM3C_VCAM1: BioMAP Diversity Plus: CASM3C Assay for Vascular cell adhesion molecule 1 (VCAM1) Biomarker Activity (AID 2283055); details: primary human coronary artery smooth muscle cells; actives raise or lower the signal;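 further: VCAM-1 protein level quantified by ELISA on the cells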
[16] = read-out: Collagen III, COL3A1 (gene 1281); test: BSK_hDFCGF_CollagenIII: BioMAP Diversity Plus: hDFCGF Assay for Collagen III Biomarker Activity (AID 2283056); details: primary human foreskin fibroblasts; actives raise or lower the signal
In short: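 hDFCGF primary human dermal fibroblasts; 24 h chemical exposure; collagen III by ELISA; bidirectional curve fit vs DMSO baseline (gain or loss of signal).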

[17] = read-out: Epidermal growth factor receptor (EGFR), EGFR (gene 1956); test: BSK_hDFCGF_EGFR: BioMAP Diversity Plus: hDFCGF Assay for Epidermal growth factor receptor (EGFR) Biomarker Activity (AID 2283057); details: primary human foreskin fibroblasts; actives raise or lower the signal
In short: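 Primary human foreskin fibroblasts were exposed to compound for 24 h, after which cell-surface EGFR was quantified by ELISA. Activity was fitted bidirectionally against the DMSO negative control as baseline.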

[18] = read-out: Interleukin-8 (IL8), CXCL8 (gene 3576); test: BSK_hDFCGF_IL8: BioMAP Diversity Plus: hDFCGF Assay for Interleukin-8 (IL8) Biomarker Activity (AID 2283058); details: primary human foreskin fibroblasts; actives raise or lower the signal
In short: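 ELISA read-out of IL-8 from primary human foreskin fibroblast cultures taken 24 h after dosing; values are bidirectional fits relative to DMSO vehicle.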

[19] = BSK_hDFCGF_Proliferation: Cell Proliferation Assessment in the BioMAP Diversity Plus: hDFCGF Assay (AID 2283059); details: primary human foreskin fibroblasts;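 further: curves fitted for both rise and fall of signal versus DMSO baseline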
In short: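 This proliferation readout used SRB total-protein staining of human foreskin fibroblasts […], normalized to DMSO with bidirectional curve fitting.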

[20] = read-out: Macrophage colony-stimulating factor (MCSF), CSF1 (gene 1435); test: BSK_hDFCGF_MCSF: BioMAP Diversity Plus: hDFCGF Assay for Macrophage colony-stimulating factor (MCSF) Biomarker Activity (AID 2283060); details: primary human foreskin fibroblasts; actives raise or lower the signal
In short: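 ELISA read-out of M-CSF in human dermal foreskin fibroblast cultures, 24 h after chemical dosing; gain or loss of signal fitted bidirectionally relative to DMSO baseline.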

C=CCOC(=O)CCC1CCCCC1
outcome [1]: inactive
outcome [2]: inactive
outcome [3]: inactive
outcome [4]: inactive
outcome [5]: inactive
outcome [6]: inactive
outcome [7]: inactive
outcome [8]: inactive
outcome [9]: inactive
outcome [10]: inactive
outcome [11]: inactive
outcome [12]: inactive
outcome [13]: inactive
outcome [14]: inactive
outcome [15]: inactive
outcome [16]: inactive
outcome [17]: inactive
outcome [18]: inactive
AC50 [19]: 30.8 µM (active) and 37.8 µM (active)
outcome [20]: inactive

O=C(O)c1cn(C2CC2)c2cc(N3CCNCC3)c(F)cc2c1=O
outcome [1]: inactive
outcome [2]: inactive
outcome [3]: inactive
outcome [5]: inactive
outcome [6]: inactive
outcome [7]: inactive
outcome [8]: inactive
outcome [9]: inactive
outcome [10]: inactive
outcome [11]: inactive
outcome [12]: inactive
outcome [13]: inactive
outcome [14]: inactive
outcome [15]: inactive
outcome [16]: inactive
outcome [17]: inactive
outcome [18]: inactive
outcome [19]: inactive

O=[N+]([O-])c1cc(C(F)(F)F)ccc1Cl
outcome [1]: inactive
outcome [2]: inactive
outcome [3]: inactive
outcome [4]: inactive
outcome [5]: inactive
outcome [6]: inactive
outcome [7]: inactive
outcome [8]: inactive
outcome [9]: inactive
outcome [10]: inactive
outcome [11]: inactive
outcome [12]: inactive
outcome [13]: inactive
outcome [14]: inactive
outcome [15]: inactive
outcome [16]: inactive
outcome [17]: inactive
outcome [18]: inactive
AC50 [19]: 17.1 nM (active)
outcome [20]: inactive

CNC[C@H](O)c1cccc(O)c1
outcome [1]: inactive
outcome [2]: inactive
outcome [3]: inactive
outcome [4]: inactive
outcome [5]: inactive
outcome [6]: inactive
outcome [7]: inactive
outcome [8]: inactive
outcome [9]: inactive
outcome [10]: inactive
outcome [11]: inactive
outcome [12]: inactive
outcome [13]: inactive
outcome [14]: inactive
outcome [15]: inactive
outcome [16]: inactive
outcome [17]: inactive
outcome [18]: inactive
outcome [19]: inactive
outcome [20]: inactive

c1ccc2sc(SN(C3CCCCC3)C3CCCCC3)nc2c1
outcome [1]: inactive
outcome [2]: inactive
outcome [3]: inactive
outcome [4]: inactive
outcome [5]: inactive
outcome [6]: inactive
AC50 [7]: 117 nM (active)
outcome [8]: inactive
outcome [9]: inactive
outcome [10]: inactive
AC50 [11]: 3000 nM (active)
outcome [12]: inactive
outcome [13]: inactive
outcome [14]: inactive
outcome [15]: inactive
outcome [16]: inactive
outcome [17]: inactive
outcome [18]: inactive
AC50 [19]: 2770 nM (active)
AC50 [20]: 951 nM (active)

CC(=O)O[C@]1(C(C)=O)CC[C@H]2[C@@H]3C[C@H](C)C4=CC(=O)CC[C@]4(C)[C@H]3CC[C@@]21C
outcome [1]: inactive
AC50 [2]: 8.2 nM (active)
outcome [3]: inactive
outcome [4]: inactive
AC50 [5]: 14700 nM (active)
AC50 [6]: 604 nM (active)
outcome [7]: inactive
outcome [8]: inactive
AC50 [9]: 8.2 nM (active)
outcome [10]: inactive
outcome [11]: inactive
outcome [12]: inactive
outcome [13]: inactive
outcome [14]: inactive
outcome [15]: inactive
outcome [16]: inactive
outcome [17]: inactive
outcome [18]: inactive
AC50 [19]: 80.2 nM (active)
outcome [20]: inactive

O=C(O)c1cn(-c2ccc(F)cc2)c2cc(N3CCNCC3)c(F)cc2c1=O
outcome [1]: inactive
outcome [2]: inactive
outcome [3]: inactive
outcome [4]: inactive
outcome [5]: inactive
outcome [6]: inactive
outcome [7]: inactive
outcome [8]: inactive
outcome [9]: inactive
outcome [10]: inactive
outcome [11]: inactive
outcome [12]: inactive
outcome [13]: inactive
outcome [14]: inactive
outcome [15]: inactive
outcome [16]: inactive
outcome [17]: inactive
outcome [18]: inactive
outcome [19]: inactive
outcome [20]: inactive
